In PubChem BioAssay (NCATS):
“And” between values parts separate entries of the source, which are not always exact repeats. Identical values can stand only once. Records with an inconclusive call do not appear. The source made the active and inactive calls. Unless noted, the call rests on the fitted dose curve; in most records, active means well fitted curve in the direction sought with a large enough effect; inconclusive means small, poorly fitted or top-dose-only effect, or another doubt; inactive means no such curve, though single readings can be large; an effect the other way counts as inactive or inconclusive.

Columns and labels:
[1] = Cell Viability - N2a (AID 540); conditions: N2a mouse neuroblastoma cell viability; activity change, negative = cytotoxicity: at 92.2 µM (top of the series);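 further: plate controls were DMSO alone for no effect and tamoxifen control for full effect; nearly all actives have a fitted effect of over 45% in size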
Method in brief: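 Mouse neuroblastoma N2a cells (1500/well) were preincubated 5 hr at 37 °C, then exposed to compounds for 40 hr at 37 °C in complete medium. Viability was read as intracellular ATP by CellTiter-Glo luminescence; AC50 from Hill fits.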

[2] = Cell Viability - H-4-II-E (AID 543); further: on the % scale 0 is the no-effect control and ±100 the full control effect; nearly all actives have a fitted effect of over 35% in size
Method in brief: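 Rat hepatoma H-4-II-E cells (1500/well) were plated, incubated 5 hr at 37 °C, then exposed to compounds for 40 hr at 37 °C. Cellular ATP was read by CellTiter-Glo luminescence; AC50 came from Hill-equation fits of concentration-response data.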

[3] = Cellular Toxicity (caspase-3) Mesangial (AID 660);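 further: cells exposed to compound for 16 h before the caspase read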
Method in brief: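 Human renal glomerular mesangial cells (1000/well) were treated with compounds for 16 h at 37 °C in complete medium, then caspase 3/7 activity was read by Caspase-Glo luminescence. Data were normalized to DMSO and 100 uM tamoxifen; AC50 from Hill fits.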

[4] = Cellular Toxicity (caspase-3) NIH 3T3 (AID 666);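 further: caspase signal read after 16 h compound exposure; 0% = DMSO basal and 100% = 100 µM tamoxifen stimulation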
Method in brief: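 Mouse NIH 3T3 fibroblasts (1000 cells/well) were treated with compound for 16 hr at 37°C in complete medium; caspase-3/7 activity was read by Caspase-Glo luminescence. Normalized to DMSO and 100 uM tamoxifen; AC50 from Hill fits.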

[5] = target: Cytochrome P450 3A4 (Homo sapiens) (UniProt P08684); experiment: qHTS Assay for Inhibitors and Substrates of Cytochrome P450 3A4 (AID 884); further: nearly all actives have a fitted effect of over 50% in size; further: potency means the concentration at half of the fitted maximal effect
Method in brief: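 20 nM human CYP3A4 with 25 uM Luciferin-PPXE (at KM) in 200 mM KPO4, preincubated 10 min with compound; NADPH regeneration started a 60 min RT reaction. Luciferin detected by luminescence, normalized to 57 uM ketoconazole as full inhibition.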

[6] = MultiTox-Fluor Cytotoxicity Assay - LYMP1-002 - Dead Cells (AID 960);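 further: 0% = DMSO and 100% = tetraoctylammonium bromide; nearly all actives have a fitted effect of over 60% in size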
Method in brief: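 Human lymphoblastoid cells (LYMP1-002), 2500/well in complete medium, were exposed to compounds for 16 hr at 37 C. Dead-cell protease activity was read as bis-AAF-R110 fluorescence (Ex/Em 485/520), normalized to DMSO and 15 uM tetraoctylammonium bromide; AC50 from Hill fits.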

[7] = Cell Viability - LYMP2-004 (AID 966); further: nearly all actives have a fitted effect of over 65% in size; further: potency means the concentration at half of the fitted maximal effect;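 on activity change, negative = cytotoxicity: plate controls were DMSO only for no effect and tetraoctylammonium bromide control for full effect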
Method in brief: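 Human lymphoblastoid cells (2500/well) in complete medium were treated with compounds for 24 hr at 37 C, then intracellular ATP was measured by CellTiter-Glo luminescence. AC50 values came from Hill-equation fits of concentration-response data.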

[8] = Cell Viability - LYMP2-021 (AID 974);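 further: compound exposure lasts 24 hours at 37 °C; nearly all actives have a fitted effect of over 55% in size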; further: potency means the concentration at half of the fitted maximal effect; on activity change, negative = cytotoxicity: on the % scale 0 is the no-effect control and ±100 the full control effect
Method in brief: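 Human lymphoblastoid cells (2500/well) were preincubated 5 hr at 37 C, then exposed to compounds for 24 hr at 37 C in complete medium. Intracellular ATP was read by CellTiter-Glo luminescence; AC50 came from Hill-equation fits of concentration-response data.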

[9] = Cell Viability - LYMP2-012 (AID 982);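 further: cellular ATP by luciferase luminescence where a drop means cytotoxicity; cells exposed to compound for one day before reading; nearly all actives have a fitted effect of over 55% in size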; further: potency means the concentration at half of the fitted maximal effect;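 on activity change, negative = cytotoxicity: 0% = DMSO only and full loss = 92 µM tetraoctylammonium bromide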
[10] = target: Vitamin D3 receptor (Homo sapiens) (UniProt P11473); experiment: qHTS assay for small molecule antagonists of vitamin D receptor signaling (AID 588541; calls by dose curve;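 further: receptor activated by calcitriol during compound treatment; on the % scale 0 is the no-effect control and ±100 the full control effect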)
Method in brief: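 VDR-UAS-bla HEK293T cells (2000/well, 2% charcoal-stripped FBS) were treated with titrated compounds plus 1-alpha,25-dihydroxyvitamin D3 (50 nM or 3 nM final) for 16 h at 37 C. CCF4 beta-lactamase fluorescence was read; Hill fits gave IC50.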

[11] = target: Vitamin D3 receptor (Homo sapiens) (UniProt P11473); experiment: qHTS assay for small molecule agonists of vitamin D receptor signaling (AID 588543; calls by dose curve;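 further: 0% = DMSO basal and 100% = reference agonist control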)
Method in brief: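 Measured: β-lactamase reporter activity (CCF4, 405 nm excitation, 460/530 nm emission) in HEK293T VDR-UAS-bla cells after 16 h compound exposure at 37 °C. Normalization against 50 nM 1α,25-dihydroxyvitamin D3 and DMSO; Hill-fit EC50.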

[12] = target: Thyroid hormone receptor beta (Homo sapiens) (UniProt P10828); experiment: qHTS assay for small molecule agonists of thyroid hormone receptor beta signaling (AID 588545; calls by dose curve;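 further: 0% = DMSO only and 100% = 10 nM T3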)
Method in brief: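 Compounds were tested as agonists in TR-UAS-bla-GripTite HEK 293 cells. After 18 hrs at 37 C, CCF4 substrate was added and fluorescence read after 2 hrs at room temperature.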

[13] = qHTS assay for small molecule antagonists of retinoid X receptor alpha signaling (AID 588546; active means well fitted inhibition curve with a large enough effect in the signal ratio, with a control signal flat, not every such curve was filed as active; the % refers to the signal ratio;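 further: cells stimulated with 9-cis-retinoic acid as agonist; on the % scale 0 is the no-effect control and ±100 the full control effect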); conditions: HEK293T RXRa-UAS-bla, beta-lactamase ratio, antagonist mode; measured here: W530 green channel, cytotoxicity proxy
Method in brief: (§1)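 Beta-lactamase reporter inhibition, read as CCF4 fluorescence ratio (ex 405, em 460/530 nm) after 2 h at RT. HEK293T UAS-bla cells, 2500/well, were stimulated with 9-cis-RA at 500 or 100 nM final alongside test compound for 18 h at 37 C.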

[14] = target: Retinoic acid receptor RXR-alpha (Homo sapiens) (UniProt P19793); experiment: as above; conditions: HEK293T RXRa-UAS-bla, beta-lactamase ratio, antagonist mode
Method in brief: as §1

[15] = target: Tumor necrosis factor (Homo sapiens) (UniProt P01375); experiment: qHTS assay to identify small molecules that stimulate Tumor Necrosis Factor-alpha (TNF-alpha) secretion (AID 651757; active means well fitted curve in the direction sought with a large enough effect in the signal ratio; the % refers to the signal ratio; further: 0% is about no effect)
Method in brief: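 THP-1 cells were exposed to compounds for 17 hrs at 37 C, after which secreted TNF-alpha was measured by homogeneous HTRF (TR-FRET) using cryptate- and XL665-labeled anti-TNF-alpha antibodies, read after 3 hr at room temperature.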

[16] = target: Nuclear receptor ROR-gamma (Homo sapiens) (UniProt P51449); experiment: qHTS assay for small molecule antagonists of the retinoid-related orphan receptor gamma (ROR-gamma) signaling pathway (AID 651802); further: on the % scale 0 is the no-effect control and ±100 the full control effect; nearly all actives have a fitted effect of over 60% in size
Method in brief: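 CHO cells carrying TET-inducible ROR-gamma and an ROR response element–luciferase reporter were exposed to compound, then induced with doxycycline. After 16hr at 37C, luminescence was read; lower signal indicates antagonism.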

[17] = qHTS assay for small molecule agonists of the antioxidant response element (ARE) signaling pathway measured by Nrf2-dependant transcriptional activity (AID 720636; active means well fitted curve in the direction sought with a large enough effect in the repeat runs; an effect the other way counts as inactive or inconclusive; further: % of control where 0% means no effect)
Method in brief: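 ARE-luc HepG2 cells carrying an Nrf2-responsive luciferase reporter, in medium with 1% dialyzed FBS, exposed to compound for 16 hr at 37 C, 5% CO2. Luminescence read 30 min after ONE-Glo addition.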

[18] = qHTS assay for small molecule antagonists of the retinoid-related orphan receptor gamma (ROR-gamma) signaling pathway - cell viability counter screen (AID 720652; active means well fitted curve in the direction sought with a large enough effect in the repeat runs; an effect the other way counts as inactive or inconclusive;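 further: compound exposure lasted 16 hr before ATP read; on the % scale 0 is the no-effect control and ±100 the full control effect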)
Method in brief: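 Counter screen in CHO cells carrying TET-inducible ROR-gamma and an ROR response element-luciferase reporter; cells plated 5 hr, compound pinned, doxycycline added, then 16 hr at 37 C. Viability read as intracellular ATP by CellTiter-Glo luminescence.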

[19] = qHTS assay for small molecule activators of the human pregnane X receptor (PXR) signaling pathway (AID 720659; call rule not given here; further: 0% is about no effect)
[20] = Cell Viability - LYMP1-002 - Assay at 40 hr (AID 994);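 further: 0% = DMSO only and full inhibition = 92 µM tetraoctylammonium bromide; nearly all actives have a fitted effect of over 60% in size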
Method in brief: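 Human lymphoblastoid cells, 2500/well in complete medium, were preincubated 5 hr at 37 C, then exposed to compounds for 40 hr at 37 C. Intracellular ATP was read by CellTiter-Glo luminescence after 30 min at room temperature; AC50 from Hill-equation fits.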

Chain of Nuclear receptor ROR-gamma (Homo sapiens) (P51449 whole entry, looked up): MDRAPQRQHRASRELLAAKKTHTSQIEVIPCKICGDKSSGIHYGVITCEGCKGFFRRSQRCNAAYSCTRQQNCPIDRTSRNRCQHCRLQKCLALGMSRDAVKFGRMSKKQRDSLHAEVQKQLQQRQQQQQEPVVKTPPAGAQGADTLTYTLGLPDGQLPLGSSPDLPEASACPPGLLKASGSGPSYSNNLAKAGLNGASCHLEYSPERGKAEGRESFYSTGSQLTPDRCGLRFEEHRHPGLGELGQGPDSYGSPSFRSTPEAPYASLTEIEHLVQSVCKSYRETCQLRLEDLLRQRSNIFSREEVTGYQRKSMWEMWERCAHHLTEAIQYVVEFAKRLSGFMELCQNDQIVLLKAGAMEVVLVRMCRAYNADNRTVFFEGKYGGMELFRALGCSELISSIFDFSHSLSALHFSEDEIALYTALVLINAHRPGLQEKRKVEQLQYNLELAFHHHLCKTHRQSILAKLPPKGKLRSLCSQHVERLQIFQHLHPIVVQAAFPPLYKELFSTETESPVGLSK
Chain of Vitamin D3 receptor (Homo sapiens) (P11473 whole entry, looked up): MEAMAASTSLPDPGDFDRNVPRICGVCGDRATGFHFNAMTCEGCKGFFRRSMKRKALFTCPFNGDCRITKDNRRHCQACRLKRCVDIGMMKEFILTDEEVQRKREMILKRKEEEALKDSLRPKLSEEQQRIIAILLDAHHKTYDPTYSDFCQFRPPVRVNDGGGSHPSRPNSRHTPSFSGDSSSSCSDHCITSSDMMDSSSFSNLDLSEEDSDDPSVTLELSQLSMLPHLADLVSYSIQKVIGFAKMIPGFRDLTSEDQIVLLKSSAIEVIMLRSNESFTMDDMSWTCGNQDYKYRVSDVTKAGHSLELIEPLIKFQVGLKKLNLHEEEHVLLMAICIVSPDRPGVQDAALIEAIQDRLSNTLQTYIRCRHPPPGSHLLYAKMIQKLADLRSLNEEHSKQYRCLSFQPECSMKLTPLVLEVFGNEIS
Chain of Tumor necrosis factor (Homo sapiens) (P01375 whole entry, looked up): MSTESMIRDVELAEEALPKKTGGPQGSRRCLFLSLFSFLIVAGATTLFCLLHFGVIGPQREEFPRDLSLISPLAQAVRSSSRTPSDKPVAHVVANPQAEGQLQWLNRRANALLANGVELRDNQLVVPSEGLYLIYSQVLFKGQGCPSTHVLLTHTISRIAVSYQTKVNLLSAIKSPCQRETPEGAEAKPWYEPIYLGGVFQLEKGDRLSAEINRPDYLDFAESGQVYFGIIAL
Chain of Retinoic acid receptor RXR-alpha (Homo sapiens) (P19793 whole entry, looked up): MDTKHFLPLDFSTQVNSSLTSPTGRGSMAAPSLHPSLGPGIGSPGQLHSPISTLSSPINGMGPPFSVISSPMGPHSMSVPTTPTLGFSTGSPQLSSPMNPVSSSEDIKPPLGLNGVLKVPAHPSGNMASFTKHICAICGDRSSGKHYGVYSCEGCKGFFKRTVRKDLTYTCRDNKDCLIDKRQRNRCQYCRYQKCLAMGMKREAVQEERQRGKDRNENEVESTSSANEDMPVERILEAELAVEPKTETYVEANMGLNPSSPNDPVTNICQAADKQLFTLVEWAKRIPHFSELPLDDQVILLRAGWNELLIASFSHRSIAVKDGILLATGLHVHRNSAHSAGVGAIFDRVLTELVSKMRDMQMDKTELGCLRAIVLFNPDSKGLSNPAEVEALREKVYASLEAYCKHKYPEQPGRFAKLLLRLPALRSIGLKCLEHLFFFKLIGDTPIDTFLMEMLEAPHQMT
Chain of Thyroid hormone receptor beta (Homo sapiens) (P10828 whole entry, looked up): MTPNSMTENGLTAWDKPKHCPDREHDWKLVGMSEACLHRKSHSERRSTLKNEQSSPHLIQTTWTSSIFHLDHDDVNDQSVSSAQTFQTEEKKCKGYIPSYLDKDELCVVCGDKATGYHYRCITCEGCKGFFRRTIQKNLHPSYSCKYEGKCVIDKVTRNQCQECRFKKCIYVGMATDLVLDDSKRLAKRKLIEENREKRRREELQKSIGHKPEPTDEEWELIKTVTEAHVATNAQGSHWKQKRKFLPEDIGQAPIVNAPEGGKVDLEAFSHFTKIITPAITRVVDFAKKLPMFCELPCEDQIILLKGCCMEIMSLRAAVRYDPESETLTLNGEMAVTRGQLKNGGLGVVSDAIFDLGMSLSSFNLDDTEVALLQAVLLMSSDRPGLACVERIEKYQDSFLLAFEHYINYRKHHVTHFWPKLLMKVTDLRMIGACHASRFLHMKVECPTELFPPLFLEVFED
Chain of Cytochrome P450 3A4 (Homo sapiens) (P08684 whole entry, looked up): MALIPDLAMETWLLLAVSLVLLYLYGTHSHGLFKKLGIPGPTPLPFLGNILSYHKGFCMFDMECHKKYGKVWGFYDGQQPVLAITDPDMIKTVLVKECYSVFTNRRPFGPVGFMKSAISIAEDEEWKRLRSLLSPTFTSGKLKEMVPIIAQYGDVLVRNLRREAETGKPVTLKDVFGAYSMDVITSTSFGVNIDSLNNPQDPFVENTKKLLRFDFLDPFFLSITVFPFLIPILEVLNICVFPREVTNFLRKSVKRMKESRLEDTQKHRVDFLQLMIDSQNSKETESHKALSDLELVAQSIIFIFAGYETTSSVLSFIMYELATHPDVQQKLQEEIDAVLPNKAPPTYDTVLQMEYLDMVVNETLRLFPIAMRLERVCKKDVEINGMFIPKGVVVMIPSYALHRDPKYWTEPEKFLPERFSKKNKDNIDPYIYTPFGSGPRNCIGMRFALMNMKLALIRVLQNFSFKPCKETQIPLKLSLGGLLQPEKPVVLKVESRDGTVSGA

Cc1cnc[nH]1
inactive: Potency [1] | Potency [2] | outcome [3] | Potency [4] | Potency [5] | Potency [6] | Potency [7] | Potency [8] | Potency [9] | outcome [10] | outcome [11] | Potency [12] | max response [14] 4.17% | outcome [15] | Potency [16] | Potency [17] | Potency [18] | outcome [19]
-10.6%: max response [13]

CCCCCc1cc(O)cc(O)c1
active: Potency [5] 12.6 µM
inactive: Potency [1] | Potency [2] | outcome [3] | Potency [7] | Potency [9] | Potency [20] | outcome [10] | outcome [11] | Potency [12] | max response [14] -16.8% | outcome [15] | Potency [16] | Potency [17] | outcome [19]
-2.02%: max response [13]

O=P(OCCCl)(OCCCl)OCCCl
inactive: Potency [1] | Potency [2] | outcome [3] | Potency [4] | Potency [5] | Potency [6] | Potency [7] | Potency [8] | Potency [9] | Potency [20] | outcome [10] | outcome [11] | Potency [12] | max response [14] 7.26% | outcome [15] | Potency [16] | Potency [17] | Potency [18] | outcome [19]
-9.97%: max response [13]

CCCCOC(=O)c1ccccc1N
inactive: Potency [1] | Potency [2] | outcome [3] | Potency [4] | Potency [5] | Potency [6] | Potency [7] | Potency [8] | Potency [9] | Potency [20] | outcome [10] | outcome [11] | max response [14] 6.01% | outcome [15] | Potency [16] | Potency [17] | Potency [18] | outcome [19]
-0.876%: max response [13]

CN(C)N=O
1.95%: max response [13]
inactive: Potency [1] | Potency [2] | outcome [3] | Potency [5] | Potency [6] | Potency [7] | Potency [8] | Potency [9] | Potency [20] | outcome [10] | outcome [11] | Potency [12] | max response [14] -0.776% | outcome [15] | Potency [16] | Potency [17] | Potency [18] | outcome [19]

Nn1cnnc1
inactive: Potency [1] | Potency [2] | outcome [3] | Potency [4] | Potency [5] | Potency [6] | Potency [7] | Potency [8] | Potency [9] | Potency [20] | outcome [10] | outcome [11] | Potency [12] | max response [14] 24.4% | outcome [15] | Potency [16] | Potency [17] | Potency [18] | outcome [19]
-0.424%: max response [13]

c1ccc(NNc2ccccc2)cc1
-8.78% and -5.97%: max response [13]
inactive: Potency [1] | Potency [2] | Potency [4] | Potency [5] | Potency [6] | Potency [8] | Potency [9] | Potency [20] | outcome [10] | outcome [11] | Potency [12] | max response [14] 1.29% and 6.1% | outcome [15] | Potency [16] | Potency [17] | Potency [18] | outcome [19]

O=C(O)c1cccc(Cl)c1
inactive: Potency [1] | Potency [2] | outcome [3] | Potency [4] | Potency [5] | Potency [6] | Potency [7] | Potency [8] | Potency [9] | Potency [20] | outcome [10] | outcome [11] | Potency [12] | outcome [15] | Potency [17] | Potency [18] | outcome [19]

Nc1ncc([N+](=O)[O-])s1
inactive: Potency [1] | Potency [2] | outcome [3] | Potency [4] | Potency [5] | Potency [6] | Potency [8] | Potency [9] | Potency [20] | outcome [10] | outcome [11] | Potency [12] | max response [14] 20% | outcome [15] | Potency [16] | Potency [17] | Potency [18] | outcome [19]
-7.58%: max response [13]

ClCCOCOCCCl
inactive: Potency [1] | Potency [2] | outcome [3] | Potency [4] | Potency [5] | Potency [6] | Potency [7] | Potency [8] | Potency [9] | Potency [20] | outcome [10] | outcome [11] | Potency [12] | max response [14] -0.285% | outcome [15] | Potency [16] | Potency [17] | Potency [18] | outcome [19]
-0.61%: max response [13]

OC[P+](CO)(CO)CO
5.58% and 5.35%: max response [13]
inactive: Potency [1] | outcome [3] | Potency [4] | Potency [5] | Potency [6] | Potency [20] | outcome [11] | Potency [12] | max response [14] -5.42% and -52.4% | outcome [15] | Potency [17] | Potency [18]
active: Potency [7] 20 µM | Potency [8] 12.6 µM | Potency [9] 15.8 µM

COC(=O)Nc1cccc(OC(=O)Nc2cccc(C)c2)c1
-2.23%: max response [13]
active: Potency [5] 25.1 µM
inactive: Potency [1] | outcome [3] | Potency [6] | Potency [7] | Potency [8] | Potency [9] | Potency [20] | Potency [12] | max response [14] 4.03% | outcome [15] | Potency [16] | Potency [18]

CCOC(=O)C1OC1(C)c1ccccc1 (configuration not stated)
inactive: Potency [1] | Potency [2] | outcome [3] | Potency [4] | Potency [5] | Potency [6] | Potency [7] | Potency [8] | Potency [9] | Potency [20] | max response [14] -0.211% | outcome [15] | Potency [16] | Potency [17] | Potency [18]
1.36%: max response [13]

Cc1cc(-c2ccc(N)c(C)c2)ccc1N
-15.7% and -12.6% and -3.84%: max response [13]
inactive: Potency [1] | outcome [3] | Potency [4] | Potency [6] | Potency [7] | Potency [8] | Potency [9] | Potency [20] | outcome [10] | outcome [11] | Potency [12] | max response [14] -5.08% and -3.85% and -31.9% | Potency [16] | Potency [17] | Potency [18]

CCC/C=N/O
-10.3%: max response [13]
inactive: Potency [1] | Potency [2] | outcome [3] | Potency [4] | Potency [5] | Potency [6] | Potency [7] | Potency [8] | Potency [9] | Potency [20] | outcome [10] | outcome [11] | Potency [12] | max response [14] -0.259% | outcome [15] | Potency [16] | Potency [17] | Potency [18] | outcome [19]

c1ccoc1
inactive: Potency [1] | Potency [2] | outcome [3] | Potency [5] | Potency [6] | Potency [7] | Potency [8] | Potency [9] | Potency [20] | outcome [10] | outcome [11] | Potency [12] | max response [14] -5.23% | outcome [15] | Potency [17] | Potency [18] | outcome [19]
1%: max response [13]
